{"source": "paper PMC4336329", "about": "(PLoS ONE, 2015)", "note": "The campaign covered roughly 310,000 compounds. About 14,000 (4.5%) showed an effect of 50% or more. Effects have a minus sign here. Many of the other results were omitted from the sample, so strong results are more common in it than they were.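 Also: peak tail current of the secondary pulse compared with the same well before compound.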", "data": [{"target": "human ether-à-go-go-related gene (hERG) potassium channel (human, UniProt Q12809)", "sequence (Q12809 whole entry, looked up)": "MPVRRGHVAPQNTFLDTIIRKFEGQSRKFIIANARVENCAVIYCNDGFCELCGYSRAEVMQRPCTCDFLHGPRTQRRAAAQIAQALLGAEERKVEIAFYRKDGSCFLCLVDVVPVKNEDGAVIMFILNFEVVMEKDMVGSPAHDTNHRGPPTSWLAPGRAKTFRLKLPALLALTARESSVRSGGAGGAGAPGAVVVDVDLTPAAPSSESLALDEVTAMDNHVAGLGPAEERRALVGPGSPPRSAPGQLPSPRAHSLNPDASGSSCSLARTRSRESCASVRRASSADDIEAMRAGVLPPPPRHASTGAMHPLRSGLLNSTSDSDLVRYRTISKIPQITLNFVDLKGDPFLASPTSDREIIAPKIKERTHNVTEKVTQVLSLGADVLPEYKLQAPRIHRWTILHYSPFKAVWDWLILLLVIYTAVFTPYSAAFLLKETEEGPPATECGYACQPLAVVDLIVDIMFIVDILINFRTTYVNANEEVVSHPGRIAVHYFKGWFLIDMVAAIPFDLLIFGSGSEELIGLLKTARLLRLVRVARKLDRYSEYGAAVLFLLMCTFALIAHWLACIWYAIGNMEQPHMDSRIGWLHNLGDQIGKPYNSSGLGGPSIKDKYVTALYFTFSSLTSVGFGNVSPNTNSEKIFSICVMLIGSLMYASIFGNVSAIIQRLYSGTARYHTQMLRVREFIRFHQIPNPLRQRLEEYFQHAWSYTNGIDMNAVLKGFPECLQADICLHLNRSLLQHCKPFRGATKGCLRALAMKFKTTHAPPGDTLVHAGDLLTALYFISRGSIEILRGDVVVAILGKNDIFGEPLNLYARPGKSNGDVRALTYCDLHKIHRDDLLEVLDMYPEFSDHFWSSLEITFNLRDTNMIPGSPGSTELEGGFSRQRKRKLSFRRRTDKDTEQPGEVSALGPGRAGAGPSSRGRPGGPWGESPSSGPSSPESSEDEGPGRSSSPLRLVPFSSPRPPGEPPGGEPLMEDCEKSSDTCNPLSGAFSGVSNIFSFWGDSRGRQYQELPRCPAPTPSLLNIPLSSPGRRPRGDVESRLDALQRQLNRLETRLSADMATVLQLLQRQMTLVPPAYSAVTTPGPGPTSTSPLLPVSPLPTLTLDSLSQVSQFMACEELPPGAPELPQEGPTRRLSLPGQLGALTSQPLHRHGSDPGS", "test": "primary screen, population patch clamp on CHO cells stably expressing hERG; higher = less effect of the substance", "units": {"hERG current change (%, negative = inhibition) at 10uM": "%"}, "values": [{"smiles": "Cc1cc(C(=O)CSc2nc(N)cc(N)n2)c(C)n1CCc1ccc(F)cc1", "hERG current change (%, negative = inhibition) at 10uM": -13.9}, {"smiles": "COc1ccc(F)c(-c2nc(CN3CCN(C(=O)c4ccco4)CC3)c(C)o2)c1", "hERG current change (%, negative = inhibition) at 10uM": -35.9}, {"smiles": "Cc1cc(C(F)(F)F)c2sc(N)nc2n1", "hERG current change (%, negative = inhibition) at 10uM": 5.61}, {"smiles": "COC(C/C=C\\[C@@H](O)[C@H](C)OCc1ccccc1)OC", "hERG current change (%, negative = inhibition) at 10uM": 25.7}, {"smiles": "COc1ccc(N2CCN(C(CNC(=O)OCc3ccccc3)c3ccco3)CC2)cc1", "note": "(stereo not shown)", "hERG current change (%, negative = inhibition) at 10uM": -27.4}, {"smiles": "Cn1c(=O)c2c(nc(SCCN3CCCCC3)n2C)n(C)c1=O", "hERG current change (%, negative = inhibition) at 10uM": 3.49}, {"smiles": "COc1ccccc1NC(=O)c1ccc(C(=O)c2ccccc2)o1", "hERG current change (%, negative = inhibition) at 10uM": -69.4}, {"smiles": "O=C(c1ccc(Br)s1)N1CCN(C/C=C/c2ccccc2)CC1", "hERG current change (%, negative = inhibition) at 10uM": -40.6}, {"smiles": "CN(C)CCCOC(=O)c1ccc(Cl)cc1Cl.Cl", "hERG current change (%, negative = inhibition) at 10uM": -38.8}, {"smiles": "CCN(CC)CCCN(C(=O)c1ccccc1C)c1nc(-c2ccc(OC)cc2)cs1", "hERG current change (%, negative = inhibition) at 10uM": -55.5}, {"smiles": "CCOC(=O)c1c(NC(=O)CSc2nnc(-c3ccncc3)n2Cc2ccco2)sc(C)c1C", "hERG current change (%, negative = inhibition) at 10uM": -19.3}, {"smiles": "COc1ccccc1-n1cnnc1SCC(=O)c1ccc[nH]1", "hERG current change (%, negative = inhibition) at 10uM": -0.89}, {"smiles": "COC(=O)/C(=N/Nc1ccccc1C)Sc1nnc(C(O)c2ccccc2)n1-c1ccccc1", "note": "(stereo not shown)", "hERG current change (%, negative = inhibition) at 10uM": 13.3}, {"smiles": "CC(C)c1ccc(OCC(O)CN2CCN(c3ccccc3)CC2)cc1.Cl", "note": "(stereo not shown)", "hERG current change (%, negative = inhibition) at 10uM": -47.3}, {"smiles": "Cn1c(=O)[nH]c(=O)c2c1nc(N1CCOCC1)n2CC(O)COc1ccccc1", "note": "(stereo not shown)", "hERG current change (%, negative = inhibition) at 10uM": 6.81}, {"smiles": "COc1ccc(CN(CC(=O)NCc2ccc(F)cc2)C(=O)c2csnn2)cc1", "hERG current change (%, negative = inhibition) at 10uM": -58.5}, {"smiles": "COc1ccc(CNC(=O)c2ccc(NS(=O)(=O)c3ccc4[nH]c(=O)[nH]c4c3)cc2)cc1OC", "hERG current change (%, negative = inhibition) at 10uM": 13.3}, {"smiles": "CCN(CC(=O)NCc1cccs1)S(=O)(=O)c1c(F)cccc1F", "hERG current change (%, negative = inhibition) at 10uM": 0.594}, {"smiles": "CCN(CC)CCCNc1nc(-c2ccccc2)nc2ccccc12.Cl", "hERG current change (%, negative = inhibition) at 10uM": -61.4}, {"smiles": "O=C(/C=C/c1ccc(O)cc1)c1ccc(O)cc1O", "hERG current change (%, negative = inhibition) at 10uM": 9.4}, {"smiles": "O=C(CCN1C(=O)c2ccccc2S1(=O)=O)Nc1cccc2ccccc12", "hERG current change (%, negative = inhibition) at 10uM": -5.33}, {"smiles": "O=C(COc1ncnc2ccccc12)Nc1ccc(Cl)c(S(=O)(=O)N2CCOCC2)c1", "hERG current change (%, negative = inhibition) at 10uM": -13.5}, {"smiles": "O=C(O)CSCC(=O)Nc1ccc(C(=O)O)cc1", "hERG current change (%, negative = inhibition) at 10uM": 12.5}, {"smiles": "Cc1cccn2c(CN3CCCN(C=O)CC3)c(C(=O)N(C)CCc3ccccc3)nc12", "hERG current change (%, negative = inhibition) at 10uM": 26.6}, {"smiles": "CCOC(=O)C1(CCc2ccccc2)CCN(Cc2ccco2)CC1", "hERG current change (%, negative = inhibition) at 10uM": -76.5}, {"smiles": "Brc1cc2c(cc1/C=N/Nc1nc(N3CCOCC3)nc(N3CCOCC3)n1)OCO2", "hERG current change (%, negative = inhibition) at 10uM": -5}, {"smiles": "Cn1c(CN2CCN(c3cccc(Cl)c3)CC2)nc2ccccc21", "hERG current change (%, negative = inhibition) at 10uM": -44.7}, {"smiles": "O=C(CSc1ccccc1)N1CCN(c2ccc(F)cc2)CC1", "hERG current change (%, negative = inhibition) at 10uM": 10.8}, {"smiles": "O=c1[nH]c(CN2CCN(c3ccccc3)CC2)nc2ccccc12", "hERG current change (%, negative = inhibition) at 10uM": 1.55}, {"smiles": "CCN(CC(=O)Nc1c(F)cccc1F)C(=O)C1CCC1", "hERG current change (%, negative = inhibition) at 10uM": -13.8}, {"smiles": "CN1CCN(c2ccc(-c3cccc(NC(=O)COc4ccccc4)c3)nn2)CC1", "hERG current change (%, negative = inhibition) at 10uM": -35.9}, {"smiles": "Cc1cccc(C)c1OCC(=O)N/N=C/c1cc2c(cc1[N+](=O)[O-])OCO2", "hERG current change (%, negative = inhibition) at 10uM": -4.6}, {"smiles": "CC(NC(=O)COC(=O)c1ccc([N+](=O)[O-])s1)c1ccccc1", "note": "(stereo not shown)", "hERG current change (%, negative = inhibition) at 10uM": -20.8}, {"smiles": "COc1cc2c(cc1OC)CN(CC(=O)Nc1ccc(Cl)cc1Cl)CC2", "hERG current change (%, negative = inhibition) at 10uM": -11.7}, {"smiles": "CCOc1cc(/C=N\\Nc2ncc(F)c(N3CCOCC3)n2)ccc1Oc1nc(Cl)ncc1F", "hERG current change (%, negative = inhibition) at 10uM": -51.8}, {"smiles": "N=c1c2c3c(sc2ncn1CCCO)CCCC3", "hERG current change (%, negative = inhibition) at 10uM": -19.5}, {"smiles": "COc1ccc(C)cc1-n1c(SCC(=O)Nc2cccc(C(=O)O)c2)nc2ccccc2c1=O", "hERG current change (%, negative = inhibition) at 10uM": 12}, {"smiles": "Clc1ccc(-c2nc(NCCCN3CCOCC3)c3ccccc3n2)cc1", "hERG current change (%, negative = inhibition) at 10uM": -18.9}, {"smiles": "COc1cc(Cl)c(CC(=O)c2c[nH]c3ccccc23)cc1OC", "hERG current change (%, negative = inhibition) at 10uM": 15.9}, {"smiles": "CNC(=O)c1ccc(NC(=O)c2cc(S(=O)(=O)N3CCOCC3)ccc2N2CCCC2)cc1", "hERG current change (%, negative = inhibition) at 10uM": 7.71}, {"smiles": "CCN1CCN(c2ccc(NC(=O)c3cccc(F)c3)cc2Cl)CC1", "hERG current change (%, negative = inhibition) at 10uM": -75.2}, {"smiles": "Clc1cc(Br)ccc1OCCOCCN1CCCC1.O=C(O)C(=O)O", "hERG current change (%, negative = inhibition) at 10uM": -57.1}, {"smiles": "COc1ccc(C2C3=C(CC(C)(C)CC3=O)N(CC(=O)O)C3=C2C(=O)CC(C)(C)C3)cc1OC", "hERG current change (%, negative = inhibition) at 10uM": 2.83}, {"smiles": "O=C(NNC(=S)NCc1ccccc1)c1ccc2c(c1)OCO2", "hERG current change (%, negative = inhibition) at 10uM": 8.77}, {"smiles": "Cc1ccc(C)c(NC(=O)C(c2ccccc2)N2CCOCC2)c1", "note": "(stereo not shown)", "hERG current change (%, negative = inhibition) at 10uM": -10.6}, {"smiles": "Cc1ccc(/C=N/NC(=O)CN2CCN(Cc3ccccc3)CC2)s1", "hERG current change (%, negative = inhibition) at 10uM": -55.8}, {"smiles": "O=C(COC(=O)CNS(=O)(=O)c1ccc(F)c(F)c1F)Nc1ccc(OC(F)F)cc1", "hERG current change (%, negative = inhibition) at 10uM": -65.2}, {"smiles": "CCN(CC1CCCN(CCc2cccc(F)c2)C1)C(=O)c1cc2ccccc2o1", "note": "(stereo not shown)", "hERG current change (%, negative = inhibition) at 10uM": -79.6}, {"smiles": "CCOC(=O)c1c(C)n(C)c2ccc(O)c(CN(C)C)c12.O=C(O)C(=O)O", "hERG current change (%, negative = inhibition) at 10uM": -6.82}, {"smiles": "COc1ccc(CN2CCC(C(=O)Nc3ccc(Oc4cccnc4)cc3)CC2)cc1", "hERG current change (%, negative = inhibition) at 10uM": -69.3}, {"smiles": "CCOc1ccc(N2CC(C(=O)NNC(=O)c3ccc(F)cc3)CC2=O)cc1", "note": "(stereo not shown)", "hERG current change (%, negative = inhibition) at 10uM": -25.4}, {"smiles": "CC1(C)CC(=O)C=C(NC2CCCCCC2)C1", "hERG current change (%, negative = inhibition) at 10uM": -1.93}, {"smiles": "CC(=O)c1ccc(OCC(=O)N(C)CC(=O)Nc2ccc(N3CCOCC3)cc2)cc1", "hERG current change (%, negative = inhibition) at 10uM": 9.61}, {"smiles": "O=C(O)CN1C(=O)/C(=C\\c2ccccc2OCc2ccc(Cl)cc2)SC1=S", "hERG current change (%, negative = inhibition) at 10uM": 15.3}, {"smiles": "CCOC(=O)c1sc(S(C)(=O)=O)c2c1CCc1conc1-2", "hERG current change (%, negative = inhibition) at 10uM": 8.59}, {"smiles": "Cc1ccc(C(=O)NCCNC(=O)c2ccccn2)cc1", "hERG current change (%, negative = inhibition) at 10uM": 12.9}, {"smiles": "CCc1ccccc1Nc1nc(-c2cccnc2)cs1", "hERG current change (%, negative = inhibition) at 10uM": -3.32}, {"smiles": "O=C1CCCc2ccccc2N1Cc1ccc(Cl)cc1Cl", "hERG current change (%, negative = inhibition) at 10uM": -18.2}, {"smiles": "COc1ccc2[nH]cc(CCNS(=O)(=O)c3ccc(F)cc3)c2c1", "hERG current change (%, negative = inhibition) at 10uM": 4.05}, {"smiles": "FC(F)(F)c1ccc2c(c1)n(Cc1ccccc1)c1[n+]2CCCCC1.[Cl-]", "hERG current change (%, negative = inhibition) at 10uM": -24}, {"smiles": "CCn1c(CNC(=O)COc2ccc(C(C)C)cc2)nnc1SCC(=O)Nc1ccccc1F", "hERG current change (%, negative = inhibition) at 10uM": -60.1}, {"smiles": "CCC1CCCCN1C(=O)CSc1nc2ccsc2c(=O)n1Cc1ccccc1", "note": "(stereo not shown)", "hERG current change (%, negative = inhibition) at 10uM": -78.3}, {"smiles": "CSc1cc(C)n(-c2ccc(Cl)cc2)c(=S)c1C(C)=O", "hERG current change (%, negative = inhibition) at 10uM": -33.9}, {"smiles": "CCn1c(CCNC(=O)c2cccs2)nnc1SCC(=O)Nc1nc(-c2ccccc2)cs1", "hERG current change (%, negative = inhibition) at 10uM": -52}]}]}
